35 compounds from PubChem BioAssay (NCATS) can be followed below.

Results filed as inconclusive are left out. A number with no mark means an inactive call. Activity calls are given as the source filed them. The call rests on the fitted dose curve; in most records, active means well fitted inhibition curve with a large enough effect; inconclusive means small, poorly fitted or top-dose-only effect; inactive means flat fitted curve, though single readings scatter.
Potency means the concentration at half of the fitted maximal effect.

Chain of Luciferin 4-monooxygenase (Photinus pyralis) (P08659 whole entry, looked up): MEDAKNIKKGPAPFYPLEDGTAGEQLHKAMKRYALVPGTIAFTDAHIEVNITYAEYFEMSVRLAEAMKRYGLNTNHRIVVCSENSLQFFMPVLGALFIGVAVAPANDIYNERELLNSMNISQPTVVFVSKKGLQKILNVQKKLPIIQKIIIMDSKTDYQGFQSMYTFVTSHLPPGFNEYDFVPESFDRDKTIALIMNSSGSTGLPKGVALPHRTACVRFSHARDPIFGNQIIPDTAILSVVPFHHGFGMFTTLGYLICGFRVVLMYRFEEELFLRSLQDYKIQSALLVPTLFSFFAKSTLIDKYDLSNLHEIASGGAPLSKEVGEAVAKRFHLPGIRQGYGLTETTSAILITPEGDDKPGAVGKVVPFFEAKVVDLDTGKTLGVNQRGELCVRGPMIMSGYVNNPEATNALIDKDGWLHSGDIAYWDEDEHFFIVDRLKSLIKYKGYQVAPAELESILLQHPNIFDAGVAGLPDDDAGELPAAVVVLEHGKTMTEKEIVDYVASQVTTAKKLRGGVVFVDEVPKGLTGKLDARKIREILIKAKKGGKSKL
Chain of Voltage-gated inwardly rectifying potassium channel KCNH2 (Homo sapiens) (Q12809 whole entry, looked up): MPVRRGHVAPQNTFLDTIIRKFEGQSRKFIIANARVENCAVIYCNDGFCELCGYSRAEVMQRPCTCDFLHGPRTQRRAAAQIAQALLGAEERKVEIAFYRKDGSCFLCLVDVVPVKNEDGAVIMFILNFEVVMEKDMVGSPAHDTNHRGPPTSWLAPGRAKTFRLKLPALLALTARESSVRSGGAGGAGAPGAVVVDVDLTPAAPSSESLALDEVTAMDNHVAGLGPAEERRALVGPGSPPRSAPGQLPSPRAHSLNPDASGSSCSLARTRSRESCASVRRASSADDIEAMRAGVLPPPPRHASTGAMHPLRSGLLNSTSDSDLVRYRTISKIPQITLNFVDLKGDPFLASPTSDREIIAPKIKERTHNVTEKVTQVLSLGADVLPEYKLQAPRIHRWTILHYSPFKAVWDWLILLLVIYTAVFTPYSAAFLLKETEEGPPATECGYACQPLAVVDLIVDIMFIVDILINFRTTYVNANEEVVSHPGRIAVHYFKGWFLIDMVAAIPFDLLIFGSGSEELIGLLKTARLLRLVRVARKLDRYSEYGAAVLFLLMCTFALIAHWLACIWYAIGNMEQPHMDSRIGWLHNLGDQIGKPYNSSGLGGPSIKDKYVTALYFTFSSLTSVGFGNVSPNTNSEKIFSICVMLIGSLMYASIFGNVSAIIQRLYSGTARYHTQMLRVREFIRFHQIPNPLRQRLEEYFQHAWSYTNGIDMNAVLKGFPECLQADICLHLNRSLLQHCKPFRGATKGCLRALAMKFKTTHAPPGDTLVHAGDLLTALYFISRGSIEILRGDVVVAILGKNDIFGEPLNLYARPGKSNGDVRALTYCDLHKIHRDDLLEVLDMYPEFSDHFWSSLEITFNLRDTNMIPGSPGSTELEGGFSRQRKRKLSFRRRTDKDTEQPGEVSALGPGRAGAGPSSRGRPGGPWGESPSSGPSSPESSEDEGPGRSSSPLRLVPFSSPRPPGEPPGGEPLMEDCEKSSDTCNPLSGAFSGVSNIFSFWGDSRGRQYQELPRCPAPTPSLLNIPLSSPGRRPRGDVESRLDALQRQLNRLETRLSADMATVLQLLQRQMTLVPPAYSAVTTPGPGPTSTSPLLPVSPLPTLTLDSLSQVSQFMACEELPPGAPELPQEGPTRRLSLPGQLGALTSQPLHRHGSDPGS

For one assay, the target named is Voltage-gated inwardly rectifying potassium channel KCNH2 (Homo sapiens) (UniProt Q12809). The assay is described as follows: qHTS Assay for Small Molecule Inhibitors of the Human hERG Channel Activity (AID 588834).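 Further: lower thallium flux fluorescence means stronger hERG block; nearly all actives have a fitted effect of over 50% in size.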 On activity change, negative = inhibition: top concentration of the series differs between compounds; on the % scale 0 is the no-effect control and ±100 the full control effect. As to conditions: U2OS BacMam hERG, FluxOR thallium flux fluorescence; series mostly up to 46.1 µM; activity change, negative = inhibition: at the top concentration. Summed up:
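U2OS cells transduced with hERG via BacMam (MOI ~100), plated 2000/well, loaded with FluxOR thallium dye, compound ~10 min, then stimulation buffer; fluorescence decrease read kinetically; AC50 from Hill fits.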
On the technique in general: Quantitative high-throughput screening tests each substance at several concentrations.
On to `C/C=C/C=N/NC(=O)c1ccncc1`, for which the “activity change, negative = inhibition” value is -1.31%.

For the compound `CC(C)Nc1cccnc1N1CCN(C(=O)c2cc3cc(NS(C)(=O)=O)ccc3[nH]2)CC1`, the Potency was 8.91 µM (active).

As to `CCCCNc1ccc(C(=O)OCCOCCOCCOCCOCCOCCOCCOCCOCCOC)cc1`, the “activity change, negative = inhibition” value was 8.12% [at 20.6 µM].

Regarding `CN1CCN(c2c(F)cc3c(=O)c(C(=O)O)cn4c3c2SCC4)CC1`, the “activity change, negative = inhibition” value was 9.1%.

On to `OCc1ccccn1`, for which the “activity change, negative = inhibition” value was 19.5%.

Regarding `COc1cc(C(=O)NCc2ccc(OCCN(C)C)cc2)cc(OC)c1OC`, the “activity change, negative = inhibition” value was -2.95% [at 20.6 µM].

For `OC(C#CCN1CCCC1)(c1ccccc1)c1ccccc1`, the Potency was 22.4 µM (active).

Turning to `CCCCNC(=O)NS(=O)(=O)c1ccc(N)cc1`, the “activity change, negative = inhibition” value is 9.29%.

In the case of `CCC(CC)(CC(=O)Nc1cccc(/C=C/c2nc(C3CCC3)cs2)c1)C(=O)O`, the “activity change, negative = inhibition” value is 14%.

As for `NC(N)=NCc1cccc(I)c1`, the “activity change, negative = inhibition” value was -2.8%.

`CC(=O)O[C@H]1C[C@@H]2CC[C@@H]3[C@H](CC[C@@]4(C)[C@H]3C[C@H]([N+]3(C)CCCCC3)[C@@H]4OC(C)=O)[C@@]2(C)C[C@@H]1N1CCCCC1`: the “activity change, negative = inhibition” value is 22.7%.

In the case of `CCCCN=C(N)N=C(N)N`, the “activity change, negative = inhibition” value is 3.31%.

As for `O=C(O)P(=O)(O)O`, the “activity change, negative = inhibition” value was -8.13%.

For `Nc1nc(-c2ccccc2)c(Br)c(=O)[nH]1`, the “activity change, negative = inhibition” value was 24.1%.

`CC1CCc2c(N3CCC(O)CC3)c(F)cc3c(=O)c(C(=O)O)cn1c23` (stereo not given): the “activity change, negative = inhibition” value was 4.64%.

With `CCNC(=O)NCc1cccc(Cl)c1`, the “activity change, negative = inhibition” value was 7.45%.

Regarding `CC(=O)OC[C@H]1O[C@@H](n2ncc(=O)[nH]c2=O)[C@H](OC(C)=O)[C@@H]1OC(C)=O`, the “activity change, negative = inhibition” value was -2.06%.

Consider `COc1cc(N)c(Cl)cc1C(=O)NC1CCN(Cc2ccccc2)CC1`, for which the Potency was 5.01 µM (active).

As for `CCOc1ccccc1OCCN[C@H](C)Cc1ccc(OC)c(S(N)(=O)=O)c1`, the Potency is 14.1 µM (active).

As to `O=C1C(CCS(=O)c2ccccc2)C(=O)N(c2ccccc2)N1c1ccccc1` (stereo not given), the “activity change, negative = inhibition” value is -3.87% [at 20.6 µM].

With `Nc1ccc(S(=O)(=O)NCc2ccccc2)cc1`, the “activity change, negative = inhibition” value was 33.4%.

`CC(C)[N+](C)(C)CC(O)COc1cccc2ccccc12` (stereo not given): the “activity change, negative = inhibition” value was 3.46%.

Regarding `NS(=O)(=O)c1ccc(Cl)c(S(N)(=O)=O)c1`, the “activity change, negative = inhibition” value was 8.84%.

Take `COc1ccc2c(c1)c1c3n2CCN(C)C3=NCC1`: the Potency is 3.98 µM (active).

As to `COc1ccc(-c2cc(C(F)F)nn2-c2ccc(S(N)(=O)=O)cc2)cc1F`, the “activity change, negative = inhibition” value was 0.278%.

Regarding `Cc1cccc(C)c1NC(=O)CN1CCCCCC1`, the “activity change, negative = inhibition” value is -0.0116%.

With `COc1ccc(/C=N/NC(=O)c2ccncc2)cc1OC`, the “activity change, negative = inhibition” value was 2.11%.

As for `Nc1ccc(S(=O)(=O)Nc2cnc3ccccc3n2)cc1`, the “activity change, negative = inhibition” value was -1.4%.

For `O=C(NC1CCN(CCc2c[nH]c3ccccc23)CC1)c1ccccc1`, the Potency was 0.891 µM (active).

On to `C#C[C@]1(O)CC[C@H]2[C@@H]3CCc4cc(OC)ccc4[C@H]3CC[C@@]21C`, for which the “activity change, negative = inhibition” value was -25%.

Consider `O=C(O)C(Cc1cc(I)c(O)c(I)c1)c1ccccc1` (stereo not given), for which the “activity change, negative = inhibition” value is 11.3%.

As to `CC(=O)Oc1ccc(C)cc1`, the “activity change, negative = inhibition” value was 0.766%.

Turning to `O=C1C(O)=C(O)C(=O)C(O)=C1O`, the “activity change, negative = inhibition” value was -19%.

Regarding `NC(=O)C1(N2CCCCC2)CCN(CCCC(=O)c2ccc(F)cc2)CC1`, the Potency is 3.55 µM (active).

As to `CC(=O)NO`, the “activity change, negative = inhibition” value was 8.37%.

The target in another assay is Luciferin 4-monooxygenase (Photinus pyralis) (UniProt P08659). The assay is described as follows: Biochemical firefly luciferase enzyme assay for NPC (AID 624030). Further: nearly all actives have a fitted effect of over 70% in size.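 On activity change, negative = inhibition: purified P. pyralis luciferase at 10 nM with luciferin and ATP substrate; 0% = DMSO and -100% = full luciferase inhibition by PTC124 control.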 The conditions noted are these: purified P. pyralis luciferase, luminescence, 5 min; series mostly up to 58.6 µM; activity change, negative = inhibition: at the top concentration. A digest of the protocol:
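Direct inhibition of firefly luciferase enzyme (10 nM final, 50 mM Tris Acetate) assessed by luminescence within 5 minutes. Percent activity scaled between DMSO and PTC124 positive control, with concentration-effect curves classified by fit quality and response.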
On to `C/C=C/C=N/NC(=O)c1ccncc1`, for which the “activity change, negative = inhibition” value was -0.411%.

In the case of `CC(C)Nc1cccnc1N1CCN(C(=O)c2cc3cc(NS(C)(=O)=O)ccc3[nH]2)CC1`, the “activity change, negative = inhibition” value is -3.91%.

For the compound `CCCCNc1ccc(C(=O)OCCOCCOCCOCCOCCOCCOCCOCCOCCOC)cc1`, the “activity change, negative = inhibition” value was -2.43% [at 24.9 µM].

For the compound `CN1CCN(c2c(F)cc3c(=O)c(C(=O)O)cn4c3c2SCC4)CC1`, the “activity change, negative = inhibition” value is 2.84%.

With `OCc1ccccn1`, the “activity change, negative = inhibition” value was -1.64%.

For the compound `COc1cc(C(=O)NCc2ccc(OCCN(C)C)cc2)cc(OC)c1OC`, the “activity change, negative = inhibition” value is 4.1% [at 24.9 µM].

Turning to `OC(C#CCN1CCCC1)(c1ccccc1)c1ccccc1`, the “activity change, negative = inhibition” value was 1.52%.

For `CCCCNC(=O)NS(=O)(=O)c1ccc(N)cc1`, the “activity change, negative = inhibition” value was 1.24%.

Take `CCC(CC)(CC(=O)Nc1cccc(/C=C/c2nc(C3CCC3)cs2)c1)C(=O)O`: the Potency is 5.73 µM (active).

As to `NC(N)=NCc1cccc(I)c1`, the Potency result was “inactive”.

Turning to `CC(=O)O[C@H]1C[C@@H]2CC[C@@H]3[C@H](CC[C@@]4(C)[C@H]3C[C@H]([N+]3(C)CCCCC3)[C@@H]4OC(C)=O)[C@@]2(C)C[C@@H]1N1CCCCC1`, the “activity change, negative = inhibition” value was -0.98%.

For the compound `CCCCN=C(N)N=C(N)N`, the “activity change, negative = inhibition” value was -0.954%.

For `O=C(O)P(=O)(O)O`, the “activity change, negative = inhibition” value is 1.57%.

As for `Nc1nc(-c2ccccc2)c(Br)c(=O)[nH]1`, the “activity change, negative = inhibition” value is -11.8%.

For the compound `CC1CCc2c(N3CCC(O)CC3)c(F)cc3c(=O)c(C(=O)O)cn1c23` (stereo not given), the “activity change, negative = inhibition” value is 0.732%.

Turning to `CCNC(=O)NCc1cccc(Cl)c1`, the “activity change, negative = inhibition” value was 0.54%.

Turning to `CC(=O)OC[C@H]1O[C@@H](n2ncc(=O)[nH]c2=O)[C@H](OC(C)=O)[C@@H]1OC(C)=O`, the “activity change, negative = inhibition” value is 0.966%.

For the compound `COc1cc(N)c(Cl)cc1C(=O)NC1CCN(Cc2ccccc2)CC1`, the “activity change, negative = inhibition” value is -0.288% [at 24.9 µM].

`CCOc1ccccc1OCCN[C@H](C)Cc1ccc(OC)c(S(N)(=O)=O)c1`: the “activity change, negative = inhibition” value is 7.64%.

For `O=C1C(CCS(=O)c2ccccc2)C(=O)N(c2ccccc2)N1c1ccccc1` (stereo not given), the “activity change, negative = inhibition” value is -5.55% [at 24.9 µM].

On to `Nc1ccc(S(=O)(=O)NCc2ccccc2)cc1`, for which the “activity change, negative = inhibition” value is -5.58%.

In the case of `CC(C)[N+](C)(C)CC(O)COc1cccc2ccccc12` (stereo not given), the “activity change, negative = inhibition” value was -0.868%.

Consider `NS(=O)(=O)c1ccc(Cl)c(S(N)(=O)=O)c1`, for which the “activity change, negative = inhibition” value is 6.23%.

For `COc1ccc2c(c1)c1c3n2CCN(C)C3=NCC1`, the “activity change, negative = inhibition” value was 4.25%.

Consider `COc1ccc(-c2cc(C(F)F)nn2-c2ccc(S(N)(=O)=O)cc2)cc1F`, for which the “activity change, negative = inhibition” value was 1.02%.

Consider `Cc1cccc(C)c1NC(=O)CN1CCCCCC1`, for which the “activity change, negative = inhibition” value was 1.43%.

Consider `COc1ccc(/C=N/NC(=O)c2ccncc2)cc1OC`, for which the “activity change, negative = inhibition” value is -5.82%.

`Nc1ccc(S(=O)(=O)Nc2cnc3ccccc3n2)cc1`: the “activity change, negative = inhibition” value is -1.14%.

For the compound `O=C(NC1CCN(CCc2c[nH]c3ccccc23)CC1)c1ccccc1`, the “activity change, negative = inhibition” value is 2.62%.

In the case of `C#C[C@]1(O)CC[C@H]2[C@@H]3CCc4cc(OC)ccc4[C@H]3CC[C@@]21C`, the “activity change, negative = inhibition” value is -4.88%.

As to `O=C(O)C(Cc1cc(I)c(O)c(I)c1)c1ccccc1` (stereo not given), the “activity change, negative = inhibition” value was -19.8%.

Turning to `CC(=O)Oc1ccc(C)cc1`, the “activity change, negative = inhibition” value was 8.56%.

Take `O=C1C(O)=C(O)C(=O)C(O)=C1O`: the “activity change, negative = inhibition” value is -12.7%.

With `NC(=O)C1(N2CCCCC2)CCN(CCCC(=O)c2ccc(F)cc2)CC1`, the “activity change, negative = inhibition” value was -0.475%.

Consider `CC(=O)NO`, for which the “activity change, negative = inhibition” value is -1.27%.
